# In PubChem BioAssay (Tox21):
# Records with an inconclusive call do not appear. Where a call stands in place of a potency, no number is given. Active and inactive are the calls of the source. The call rests on the fitted dose curve; in most records, active means well fitted cell-killing curve with a large enough effect in the repeat runs (not every such curve was filed as active); inconclusive means weak or mixed curves, or effect the other way; inactive means no such curve, though single readings can be large or run the other way.
# Experiment: qHTS assay to identify small molecule antagonists of the estrogen related receptor signaling pathway with the pleiotropic PPARgamma coactivator (PGC) from Tox21 10K library - cell viability counter screen (AID 1224840); further: nearly all actives have a fitted effect of over 40% in size
# Details: PGC/ERR reporter cells viability, CellTiter-Fluor, 17.5 h; series mostly up to 92.4 µM
# Summary of the method: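 PGC/ERR cells, 2,000/well; 6 h pre-incubation 37 C/5% CO2; cpd in DMSO via pin tool; 17.5 h 37 C; CellTiter-Fluor, 30 min; fluorescence.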
# Potency means the concentration at half of the fitted maximal effect.
row,Compound,Potency
1,COc1cc(NCc2ccc3nc(N)nc(N)c3c2C)cc(OC)c1OC,inactive
2,CCCCCCCC(=O)OCCCCCC,inactive
3,O=CNNC=O,inactive
4,COc1ccc(-n2nc(C(F)F)cc2-c2ccc(S(C)=O)cc2)cc1 (centres undefined),inactive
5,CC(C)(C(=O)c1cccnc1)c1cccnc1,inactive
6,Cc1ccc2c(c1[N+](=O)[O-])C(=O)c1ccccc1C2=O,inactive
7,CC(=O)NNC(C)=O,inactive
8,C[C@H](CS)C(=O)N1CCC[C@H]1C(=O)O,inactive
9,O=C(NC(Cc1cc(=O)[nH]c2ccccc12)C(=O)O)c1ccc(Cl)cc1 (centres undefined),inactive
10,CCN(CC)C(=O)N1CCN(C)CC1,inactive
11,CC(=O)OCC(C)C,inactive
12,COc1ccc(N)c([N+](=O)[O-])c1,inactive
13,CC(C)(C)S,inactive
14,C1CCCCC1,inactive
15,CCCOC(=O)c1c(Cl)c(Cl)c(Cl)c(Cl)c1C(=O)OCCC,inactive
16,CCCCCC,inactive
17,Nc1ccn([C@H]2CS[C@@H](CO)O2)c(=O)n1,inactive
18,Nc1nc(-c2ccc([N+](=O)[O-])cc2)cs1,inactive
19,CCN(CC)CCOc1ccccc1C(=O)CCc1ccccc1,inactive
20,COc1cc(C(C)=O)ccc1OCCCN1CCC(c2noc3cc(F)ccc23)CC1,inactive
21,CCN(CC)c1ccc(C(=C2C=CC(=[N+](CC)CC)C=C2)c2ccc(S(=O)(=O)O)cc2S(=O)(=O)[O-])cc1,27.3 µM (active)
22,COC(CC(C)CCCC(C)(C)O)OC (centres undefined),inactive
23,O=c1[nH]c2cc(C(F)(F)F)c(N3CCOCC3)cc2n(CP(=O)(O)O)c1=O,inactive
24,CCCCCCOC(=O)CCCCC,inactive
